Experimental findings from PubChem BioAssay (NCI) are described below.

Compounds without any hit were thinned out: in the full panel of roughly 83,000, 20% have a hit.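 Single-dose data. Exposure time 48 hours. Values below 10 considered active.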 Activity calls are given as the source filed them.

The test system of the test is U251 CNS. As to the kind of experiment: NCI-60 one-dose screen, 48 h (100 = growth as untreated, 0 = no growth, -100 = all killed). The following applies: 10 µM unless noted. The protocol:
Growth inhibition of the U251 human tumor cell line is measured as a screen for anti-cancer activity. Cells are grown in 96 well plates and exposed to the test compound for 48 hours. Compounds are tested at a single concentration, which is 10^-5 M for most compounds. The reported endpoint is percent growth (GI% or GIPRCNT), where numbers from 0 - 100% represent growth inhibition, and numbers from -100% - 0 represent cell death. For example, a value of 40 represents 60% growth inhibition. A value of 0 means no net growth occurred over the course of the experiment. A value of -40 indicates 40% of cells at the beginning of the experiment died by the end of the experiment. A value of -100 means all cells are dead at the end of the experiment.
NCI-60 Human Tumor Cell Lines Screen was performed using the standard one-dose NCI protocol, which is described in more detail at https://dtp.cancer.gov/discovery_development/nci-60/default.htm.
Compounds with GIPRCNT values below 10 were considered active. Activity score was based on GIPRCNT using the following formula: […]
Score is 0 for GIPRCNT values of 100 or above, 50 for GIPRCNT values of 0, and 100 for GIPRCNT values of -100.
Turning to `Cc1ccccc1[C@H]1C(C(=O)c2ccc(Cl)cc2)C2(N[C@@H]1c1ccccc1)C(=O)Nc1ccccc12` (stereo not given in full), the growth was -58.1% (active).
Then `O=C(/C=C/c1ccc(-c2ccccc2)cc1)c1nc2ccccc2n1Cc1ccc(Br)cc1`, with 27.4% (inactive).
For the molecule `COc1cc2c(c(OC)c1OC)C(=O)CC(c1cccc(NC(=O)[C@@H](N)CC(C)C)c1)O2` (stereo not given in full), the growth is 95.3% (inactive).
In the case of `Cn1cc(-c2cc(N)n3nc(-c4cn(C)c5ccccc45)cc3n2)c2cc(Br)ccc21` it was -72% (active).
As to `CCOC(=O)C1=C(N)N(c2ccccc2)C2=C(C(=O)CC(C)(C)C2)C1c1ccccc1Cl` (stereo not given), the growth was 79.3% (inactive).
Then `COc1ccc(C(=O)/C=C/c2cc3c(cc2Br)OCO3)cc1S(N)(=O)=O`, with -95.1% (active); and `COc1ccc(-c2ccc(SCC(=O)Nc3ccc(S(N)(=O)=O)cc3Br)nn2)cc1`, with 52.4% (inactive); and `CC(=O)c1c(N)c(C#N)cn1-c1ccc(Cl)cc1Cl`, with 98% (inactive).
In the case of `C/C(=N\Nc1ccc(S(N)(=O)=O)cc1)c1ccc(N=Nc2c(Nc3ccccc3)[nH][nH]c2=O)cc1` it was -46.7% (active); in that of `COc1ccc(C(=O)/C=C/c2cccc(Cl)c2Cl)cc1S(N)(=O)=O`, -96.3% (active); in that of `COc1ccc(NC(=O)[C@@H](N)Cc2ccccc2)cc1C(=O)Nc1cccc(C2CC(=O)c3c(cc(OC)c(OC)c3OC)O2)c1` (stereo not given in full), 60.2% (inactive).
In the case of `COc1cc(-c2ccc(/C=N/NC(=O)c3[nH]c4ccc(Br)cc4c3-c3ccccc3)o2)cc(OC)c1OC` it was 40.6% (inactive); in that of `S=c1c2ccccc2nc2n1CCc1c-2[nH]c2ccccc12`, 73.8% (inactive); in that of `Cn1cc(-c2nnc(N)nc2-c2c[nH]c3ccc(F)cc23)c2cccnc21`, 37.3% (inactive).
Regarding `CCC(C)(C)c1ccc(OCCCCCCN2CCN(c3ccncc3)CC2)cc1`, the growth was -45.7% (active).
Then `COc1cc2c(c(OC)c1OC)C(=O)CC(c1cccc(NC(=O)c3cc(NC(=O)[C@H](CO)NC(=O)OC(C)(C)C)ccc3Cl)c1)O2` (stereo not given in full), with 25.4% (inactive); and `O=C(CN1C(=O)/C(=C/c2ccccc2F)SC1=S)N1CCOCC1`, with 91.8% (inactive).
In the case of `CC(C)Sc1nc(NCCc2c[nH]c3ccccc23)c(C#N)c(-c2ccccc2)n1` it was 15.5% (inactive).
Then `CC1=C(C(=O)c2ccccc2)C(c2cccc(Cl)c2Cl)n2c(nc3ccccc32)N1` (stereo not given), with 16.9% (inactive); and `C=C1CCC2C3(C)COC(c4ccc(F)cc4)OC3CCC2(C)C1CC(O)C1=CCOC1=O` (stereo not given), with 59.6% (inactive); and `CCC(C)(C)c1ccc(OCCCCN2CCN(c3ccncc3)CC2)cc1`, with -11.8% (active).
Turning to `CC(=O)Oc1ccccc1C(=O)[Se]C(=NC1CCCCC1)NC1CCCCC1`, the growth is -87% (active).
In the case of `CC12CC[C@@H]3[C@]4(C)COC(c5c(F)cccc5F)O[C@@H]4CC[C@@]3(C)[C@@H]1CC(C1=CCOC1=O)O2` (stereo not given in full) it was 80% (inactive); in that of `CCOC(=O)C1=C(N)N(c2ccccc2)C2=C(C(=O)CC(C)(C)C2)C1c1ccc(Cl)cc1Cl` (stereo not given), 27.6% (inactive).
Then `O=C1/C(=C/C2=Cc3ccccc3OC2)SC(=S)N1c1ccccc1F`, with 102% (inactive); and `O=C(c1ccccc1)c1ccc2nc(-c3cccc(Cl)c3)[nH]c2c1`, with 96.5% (inactive); and `CCOc1ccc(-c2c(C#N)c(-c3ccc(Cl)cc3)nc3n[nH]c(-c4ccc(Cl)cc4)c23)cc1OC`, with 62.9% (inactive).
In the case of `COc1ccc2[nH]cc(-c3cc(N)n4nc(-c5cn(C)c6ccccc56)cc4n3)c2c1` it was -85.3% (active); in that of `COCOc1cc2oc(C(=O)N[C@@H](Cc3ccccc3)C(O)C(=O)NCc3ccccc3)c(C)c(=O)c2cc1OCOC` (stereo not given in full), 41.3% (inactive); in that of `CCN(CC)c1ccnc(CNCCSC(c2ccccc2)(c2ccccc2)c2ccc(C)cc2)c1`, -93% (active).
Turning to `OCC1(CCCc2ccccc2)CCCN(c2nccc3ccccc23)C1` (stereo not given), the growth was 40.1% (inactive).
In the case of `COc1cc(CNC(=O)/C=C/c2ccc3c(c2)OCO3)ccc1OCc1cn(-c2cccc(C(F)(F)F)c2)nn1` it was -32.9% (active); in that of `Cc1ccc2c(N)c(C(=O)Nc3ccc(-c4ccccc4)cc3)sc2n1`, 85.2% (inactive).
In the case of `CC(=O)OC[C@@]1(C)C2CC[C@]3(C)C(CC=C4C5CC(C)(C)CC[C@]5(C(=O)Nc5cccc(C)c5)CC[C@]43C)[C@@]2(C)C[C@@H](OC(C)=O)[C@@H]1OC(C)=O` (stereo not given in full) it was 40.6% (inactive).
Then `COc1cc(OC)cc(-c2cc3ccc(N(C)C)cc3c(=O)[nH]2)c1`, with 7.67% (active); and `COc1ccc2[nH]cc(-c3nnc(N)nc3-c3c[nH]c4ncc(Br)cc34)c2c1`, with 76.1% (inactive); and `O=C(N=Nc1c(O)[nH]c2ccc([N+](=O)[O-])cc12)c1ccc2nc(-c3ccccc3)[nH]c2c1`, with 34.8% (inactive).
For the molecule `N#Cc1c(-c2cccc(Cl)c2Cl)cc(-c2c[nH]c3ccccc23)[nH]c1=O`, the growth is 68.9% (inactive).
Then `S=C(Nc1ccc(OCc2nc3ccccc3[nH]2)cc1)NC1CCCCC1`, with 97% (inactive).
Then `O=C(/C=C/Nc1ccc2oc(=O)ccc2c1)c1cc2cc(Br)ccc2oc1=O`, with 102% (inactive).
